For 8 compounds, growth results are on record in PubChem BioAssay (NCI).

The panel holds about 83,000 compounds, 20% with a hit somewhere; the sample as a whole holds those more often.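 Cell lines were cultured in 96-well plates, exposed to a single compound concentration, and assessed for percent growth 48 hours later.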 Values without a mark were called inactive. Calls of active or inactive are those of the source. Rule for the calls: active = growth percent below 10; inactive = the rest.

Test systems include NCI-H23 lung; NCI-H226 lung; NCI-H322M lung; HOP-62 NSCLC; NCI-H460 lung; HOP-92 NSCLC; A549/ATCC NSCLC; 786-0 renal; COLO 205 colon; DU-145 prostate; K-562 leukemia; MALME-3M melanoma; MDA-MB-231 breast; RXF 393 renal; SF-268 CNS; SF-295 CNS; SF-539 CNS; UACC-257 melanoma; M14 melanoma; NCI-H522 lung.
Assay in all cases: NCI-60 one-dose screen, 48 h (100 = growth as untreated, 0 = no growth, -100 = all killed)
Common to all, as to conditions: 10 µM unless noted

For the compound `COc1cccc(-c2ccc3c(c2)NC(=O)/C3=C\c2ccc[nH]2)c1`, the growth in the test with NCI-H23 lung is 31.4%; in the test on NCI-H226 lung it was 50.5%; in the test with NCI-H322M lung, 45.2%; in the test with HOP-62 NSCLC, 62.7%; with NCI-H460 lung, 11.5%; in the test with HOP-92 NSCLC, 93.5%. Moreover, the growth in the test on A549/ATCC NSCLC is 57.1%; in the test on 786-0 renal it was 48.1%; with COLO 205 colon, 30%; in the test with DU-145 prostate, 65.7%; with K-562 leukemia, 12.4%; in the test on MALME-3M melanoma, 51.9%. Besides, the growth in the test on MDA-MB-231 breast is 53.4%; with RXF 393 renal, 32.2%; with SF-268 CNS, 80.8%; in the test on SF-295 CNS, 61.8%; in the test on SF-539 CNS, 45.4%; with UACC-257 melanoma, 77%. The growth in the test on M14 melanoma was 39.2%.

For `COc1ccc(/C=N/NC(=O)c2cnn3c2NC(c2ccccc2)C3)cc1OC` (stereo not drawn), the growth in the test on NCI-H23 lung is 73.9%; in the test on NCI-H226 lung, 94.1%; with NCI-H322M lung it was 75.4%; with HOP-62 NSCLC, 60%; in the test with NCI-H460 lung, 28.3%; with HOP-92 NSCLC, 73.2%. For the same compound, the growth is 54.2% in the test on A549/ATCC NSCLC; 76.2% in the test on 786-0 renal; 45.7% in the test on COLO 205 colon; 81.1% in the test on DU-145 prostate; 24.1% in the test on K-562 leukemia; 76.4% with MALME-3M melanoma. Besides, the growth is 66% in the test on MDA-MB-231 breast; 78.2% in the test on RXF 393 renal; 73.7% in the test with SF-268 CNS; 36.3% with SF-295 CNS; 63.4% in the test on SF-539 CNS; 77.9% in the test with UACC-257 melanoma. Further, the growth in the test with M14 melanoma was 45.5%.

Take `C=C1C(=O)O[C@H]2[C@H]1CC/C(CNC(=O)c1cccc3ccccc13)=C\CC[C@@]1(C)O[C@@H]21`: the growth in the test on NCI-H23 lung is 70.1%; in the test on NCI-H226 lung it was 78%; with NCI-H322M lung, 90.5%; with HOP-62 NSCLC, 93.1%; with NCI-H460 lung, 78.6%; with HOP-92 NSCLC, -11% (active). Further, the growth in the test with A549/ATCC NSCLC is 76.9%; in the test with 786-0 renal, 32.2%; in the test with COLO 205 colon, 28.5%; in the test on DU-145 prostate, 33.8%; in the test with MALME-3M melanoma it was 36.2%; with MDA-MB-231 breast, 34.1%. Further, the growth with RXF 393 renal was 27.5%; in the test with SF-268 CNS, 63.1%; in the test with SF-295 CNS, 85.9%; in the test on SF-539 CNS, 59.7%; in the test with UACC-257 melanoma, 66.2%; with M14 melanoma, 38.2%.

As to `CCNc1nc2cc(Nc3ccnc4cc(Cl)ccc34)ccc2o1`, the growth is 66.9% in the test on NCI-H23 lung; 79.6% with NCI-H226 lung; 92.9% in the test on NCI-H322M lung; 75% with HOP-62 NSCLC; 58% in the test with NCI-H460 lung; 56.8% in the test on HOP-92 NSCLC. In addition, the growth in the test on A549/ATCC NSCLC was 67.7%; in the test with 786-0 renal it was 81.7%; with COLO 205 colon, 72.2%; with DU-145 prostate, 86.2%; in the test with MALME-3M melanoma it was 91.7%; in the test with MDA-MB-231 breast, 64.3%. Also, the growth in the test on RXF 393 renal was 66.5%; in the test with SF-268 CNS, 81.1%; in the test on SF-295 CNS, 55.2%; with SF-539 CNS it was 65.9%; with UACC-257 melanoma it was 83.5%; in the test on M14 melanoma, 61%.

As to `C=C(C)[C@@H]1CC[C@]2(C(=O)N3CCN(C)CC3)CC[C@]3(C)[C@H](CC[C@@H]4[C@@]5(C)CC[C@H](OCCC#N)C(C)(C)[C@@H]5CC[C@]43C)[C@@H]12`, the growth was 100% with NCI-H23 lung; 89.4% in the test with NCI-H226 lung; 108% with HOP-62 NSCLC; 98.7% in the test with NCI-H460 lung; 93% with HOP-92 NSCLC; 95.4% in the test on NCI-H522 lung. Further, the growth in the test on A549/ATCC NSCLC is 80%; in the test on 786-0 renal, 22%; in the test on COLO 205 colon, 50.3%; in the test on DU-145 prostate it was 92.5%; with K-562 leukemia, 16.2%; in the test with MALME-3M melanoma, 118%. The growth with MDA-MB-231 breast was 65.8%; in the test on RXF 393 renal it was 47.4%; in the test with SF-268 CNS it was 90.5%; in the test on SF-295 CNS it was 115%; in the test with SF-539 CNS, 102%; with UACC-257 melanoma it was 107%. The growth in the test with M14 melanoma was 107%.

Turning to `Cc1cc(C(=O)/C=C/c2ccc[nH]2)ccc1-n1ccc(C(F)(F)F)n1`, the growth is 89.5% in the test with NCI-H23 lung; 89.8% in the test with NCI-H226 lung; 106% in the test on HOP-62 NSCLC; 98.9% in the test with NCI-H460 lung; 104% with HOP-92 NSCLC; -9.61% (active) in the test with NCI-H522 lung. In addition, the growth was 84.9% in the test with A549/ATCC NSCLC; 48.7% in the test on 786-0 renal; 115% in the test on COLO 205 colon; 96% in the test on DU-145 prostate; 53.3% with K-562 leukemia; 94.7% in the test on MALME-3M melanoma. Also, the growth in the test with MDA-MB-231 breast is 30.6%; in the test on RXF 393 renal, 21.2%; in the test with SF-268 CNS it was 49.1%; with SF-295 CNS, 85%; with SF-539 CNS, 13.5%; with UACC-257 melanoma, 97.4%. Moreover, the growth in the test on M14 melanoma is 90.5%.

Take `Oc1ccc(C2c3ccccc3Oc3ccccc32)c2cccnc12`: the growth was 30.3% in the test with NCI-H23 lung; 4.5% (active) in the test with NCI-H226 lung; 19.8% with HOP-62 NSCLC; 2.23% (active) in the test with NCI-H460 lung; 43.1% in the test with HOP-92 NSCLC; 12.2% with A549/ATCC NSCLC. Further, the growth was -18.4% (active) in the test with 786-0 renal; 34.8% in the test with COLO 205 colon; 31.2% in the test on DU-145 prostate; 10.2% in the test with MALME-3M melanoma; 30.2% in the test with MDA-MB-231 breast; 5.91% (active) with RXF 393 renal. In addition, the growth with SF-268 CNS is 20.2%; in the test with SF-295 CNS, 13%; in the test on SF-539 CNS, 10.4%; in the test with UACC-257 melanoma, 3.42% (active); in the test with M14 melanoma it was -24.5% (active).

Consider `CCNC(=O)Oc1ccc(/C(=C(\C)c2ccccc2)c2ccc(OCCN3CCCCC3)cc2)cc1`, for which the growth in the test on NCI-H23 lung was 73.6%; in the test with NCI-H226 lung it was 92.2%; in the test with HOP-62 NSCLC, 59.4%; with NCI-H460 lung it was 49.3%; in the test on HOP-92 NSCLC, 73.4%; in the test on NCI-H522 lung, 93.4%. Moreover, the growth was 56% in the test on A549/ATCC NSCLC; 16.4% in the test on 786-0 renal; 6.41% (active) with COLO 205 colon; 84.1% with DU-145 prostate; 6.5% (active) in the test with K-562 leukemia; 46.6% with MALME-3M melanoma. Also, the growth in the test with MDA-MB-231 breast was 70.7%; in the test on RXF 393 renal it was 59.3%; with SF-268 CNS it was 68.1%; in the test with SF-295 CNS it was 29.7%; in the test with SF-539 CNS it was 24.3%; with UACC-257 melanoma, -26.4% (active). Besides, in the test with M14 melanoma, the growth is -2.47% (active).
